Measured values: PubChem BioAssay (NCATS)
Results filed as inconclusive are left out. A call without a number means that no potency is given here. The source made the active and inactive calls. The call rests on the fitted dose curve; in most records, active means well fitted cell-killing curve with a large enough effect; inconclusive means small, poorly fitted or top-dose-only effect, or effect the other way; inactive means flat fitted curve, though single readings scatter.

Each molecule was assayed on Hek293T (assay: Primary qHTS to identify gynecologic anti-cancer compounds using libraries of approved drugs and bioactive compounds (AID 1345084; further: nearly all actives have a fitted effect of over 55% in size)). Details: Gynecologic cancer cell panel viability, ATPlite luminescence, 48 h, control line for the selectivity index; series mostly up to 57.5 µM.
Procedure, shortened: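 Luminescence from the ATPlite ATP-monitoring reagent indicates viable cell number; lower signal means cytotoxicity. Cells received compound 16 h after seeding and were exposed for 48 h across five concentrations.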
Potency means the concentration at half of the fitted maximal effect.

SMILES | Potency
CC(=O)N1N=C(c2ccc(N)cc2)c2cc3c(cc2C[C@H]1C)OCO3 | inactive
COC(=O)[C@]12CCCC(C)(C)C1CCc1cc(C(C)C)c(O)c(O)c12 (stereo not given in full) | inactive
COc1ccc(CN(C(=O)[C@@H](N)Cc2c(C)cc(C(N)=O)cc2C)[C@@H](C)c2ncc(-c3ccccc3)[nH]2)cc1C(=O)O | inactive
C=CC/C=C\C/C=C\CCCCCCCc1cc(O)cc(O)c1 | inactive
CN1C2CCC1CC(OC(=O)N1Cc3ccccc3NC1=O)C2 (stereo not given) | inactive
COC(=O)CC1CC2(C(=O)c3c(O)cccc3C2(O)C(=O)OC)C(C)O1 (stereo not given) | inactive
c1cncc(OC[C@@H]2CCN2)c1 | inactive
Cc1c(Cl)c(OCC(=O)N2CCN(C)CC2)nc2sc(C(=O)NC3CC3)c(N)c12 | inactive
CN1CCc2cc3c(cc2C1C1OC(=O)c2c1ccc1c2OCO1)OCO3 (stereo not given) | inactive
C#CCO[C@H]1CN2CCC1CC2 | inactive
CC1CCCC(O)CC(=O)Cc2cc(O)cc(O)c2C(=O)O1 (stereo not given) | inactive
COc1ccsc1CNCC[C@@]1(c2ccccn2)CCOC2(CCCC2)C1 | inactive
C1=C(c2cnc[nH]2)c2ccsc2CC1 | inactive
CC1=CC2(O)/C=C/C(C)(O)C(O)C(O)/C=C/C(=O)OC23C(=O)NC(CC(C)C)C3C1C (stereo not given) | inactive
C/C=C1/CN2CC[C@]34C(=Nc5ccc(OC)cc53)C2C[C@@H]1C4(CO)C(=O)OC (stereo not given in full) | inactive
Cc1cccc(NC(=O)N[C@H]2CN(C)c3ccccc3C(c3ccccc3)=N2)c1 | inactive
Oc1ccc2c3c1O[C@H]1c4[nH]c5c(N=C=S)cccc5c4C[C@@]4(O)[C@@H](C2)N(CC2CC2)CC[C@]314 | inactive
CO[C@@H]1[C@H](O)[C@@H](O[C@@H]2C[C@H]3CC[C@@H]4C(CC[C@]5(C)[C@@H](C6=CC(=O)OC6)CC[C@]45O)[C@@]3(C)[C@H](O)C2)O[C@H](C)[C@@H]1O (stereo not given in full) | 224 nM (active)
C[C@@H]1CCC/C=C/[C@H]2C[C@@H](O)C[C@@H]2[C@@H](O)/C=C/C(=O)O1 | 1000 nM (active)
C[C@]12CCC(=O)C=C1CC[C@@H]1[C@@H]2[C@@H](O)C[C@]2(C)C(=O)CC[C@@H]12 | inactive
CCC(C)(O)C1(C(=O)O)COC(=O)C1 (stereo not given) | inactive
COC(=O)C1=COC(C)C2CN3CCC4(C(=O)Nc5ccccc54)C3CC12 (stereo not given) | inactive
CC1(C)C(=O)N(c2ccc(C#N)c(C(F)(F)F)c2)C(=O)N1CCCCO | inactive
O=C1N[C@@H](Cc2ccccc2)CN2CCCC[C@@H]12 | inactive
CN1C(=O)CN=C(c2ccccc2Cl)c2cc(Cl)ccc21 | inactive
